An excerpt weighted towards active compounds, which were near 19% of everything screened.
HT1080 IDH1KD tx = toxicity to HT-1080 IDH1 knockdown cells (counter line) | HT-1080 IDH1 knockdown viability, ATP luminescence, 48 h | Potency, µM (titrated, usually from 46.1 µM), for inactives: at the highest dose activity, negative = toxicity, actives largely listed as cytotoxic | 360,000 tested, 2% active | AID 686971;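 note: potency is the fitted concentration of half-maximal effect; 0% = DMSO wells and -100% = cell-free medium wells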
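In this qHTS, HT-1080 cells depleted of IDH1 are exposed for 48 h at 37 °C to compound titrations. Toxicity is scored from CellTiter-Glo luminescence, with DMSO as full viability and medium alone as none.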
IL1B secr inh = inflammasome signaling inhibition, IL-1 beta readout; THP-1 LPS/ATP IL-1B secretion, AlphaLISA, 16 h; stronger effect = lower value; activity change, % at 57.5 µM; 360,000 tested, 4.7% active; in the data active = activity change below about -50%; inconclusive = mostly about -30% to -49%
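THP-1 cells pretreated 1 hr with compounds (up to 57.5 uM final), then stimulated with LPS (250 ng/mL final) plus ATP (1.25 mM final); secreted IL-1B measured by AlphaLISA after 16 hr, decreased signal indicating inhibition.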
TDP1 cell CPT = growth inhibition of DT40 Tdp1-/-;hTDP1 cells with camptothecin (screen for TDP1 inhibitors); Potency, µM (top dose mostly 46.2 µM), for the others: top-dose activity change, negative = growth inhibition, usual class: inhibitors; chicken DT40 Tdp1-/-;hTDP1 cells + 20 nM CPT, ATP luminescence, 48 h; AID 686979; 420,000 tested, 12% active; note: potency is the fitted concentration of half-maximal effect; nearly all actives have a fitted effect of over 55% in size
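Chicken DT40 Tdp1-/- cells stably complemented with human TDP1 were seeded at 400 cells/well in medium containing 20 nM camptothecin, exposed to pin-transferred compounds, and grown at 37 °C for at least 48 hr. Viability was read as ATP luminescence.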
TDP1 cell noCPT = qHTS for Inhibitors of human tyrosyl-DNA phosphodiesterase 1 (TDP1): qHTS in cells in absence of CPT. DT40 Tdp1-/- hTDP1 cells, no CPT, ATP luminescence, 48 h. Potency, µM (titrated, usually from 46.2 µM), without a hit: at the top dose activity change, negative = growth inhibition, actives largely listed as inhibitors. 420,000 tested, 15% active; note: potency is the fitted concentration of half-maximal effect; nearly all actives have a fitted effect of over 55% in size
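Compound effects on proliferation are scored in DT40 Tdp1-/-;hTDP1 cells in the absence of CPT. ATP levels (CellTiter-Glo luminescence) are recorded after a ≥48 hr, 37 °C incubation.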
HT1080-NT tox = kills 2HG-producing HT-1080-NT fibrosarcoma cells. 360,000 tested, 1.6% active. AID 686970. Potency, µM (titrated, usually from 46.1 µM), for inactives: at the top dose activity, negative = less viability, actives largely listed as cytotoxic. HT-1080-NT fibrosarcoma viability, CellTiter-Glo ATP luminescence, 48 h;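 note: NT is the 2HG producing partner of a matched IDH1 knockdown line; potency is the fitted concentration of half-maximal effect; 0% = DMSO-treated cells and -100% = media-only wells without cells; nearly all actives have a fitted effect of over 55% in size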
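Read-out is CellTiter-Glo luminescence after 10 minutes at room temperature, following 48 hours' compound treatment of HT-1080-NT cells (750 cells/well, RPMI, 5% FBS, 37 degrees C).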
* marks the source's active call; other numbers are inactive results; ? = inconclusive; / = no result shown. Unless noted, calls come from the whole dose curve; as a rule, active = well fitted curve in the direction sought with a large enough effect; inconclusive = small, poorly fitted or top-dose-only effect, or another doubt; inactive = no such curve, though single readings can be large; an effect the other way counts as inactive or inconclusive. Unless noted, % is set by controls: 0 for no effect and ±100 for the full control effect.

SMILES | HT1080 IDH1KD tx | IL1B secr inh | TDP1 cell CPT | TDP1 cell noCPT | HT1080-NT tox
C[C@H](CSC(=O)c1ccccc1)C(=O)N1C[C@@H](Sc2ccccc2)C[C@H]1C(=O)O | / | / | -0.8% | -7.6% | /
CN(C)C(CNC(=O)c1cccc(S(=O)(=O)NCc2ccccc2)c1)c1ccco1 (configuration not stated) | 8.2% | -16.8 | -10.5% | -23.8% | -1.3%
O=C(CSc1ncc(-c2ccccc2)n1CC1CCCO1)N1CCCCC1 (configuration not stated) | -17.8% | -13.6 | -8.9% | -16.3% | -13.8%
COc1ccc(NC(=O)CSc2nnc(-c3cccs3)n2-c2ccccc2)cc1 | ? | 7.7 | -5.3% | -15.4% | 23.1µM*
NC(N)=N/N=C/c1ccc(OCc2ccccc2Cl)cc1 | 15.8µM* | -102.6* | 14.6µM* | 13µM* | 12.6µM*
CCOC(=O)C(Cc1ccccc1)NC(=O)CNC(=O)CNC(=O)OCc1ccccc1 (configuration not stated) | -7.1% | -88.1* | -3.2% | -22.7% | -18.6%
CCOc1ccc(-c2nc(CSCC(=O)NCC3CCCO3)c(C)o2)cc1 (configuration not stated) | 1.2% | 19.3 | -25.1% | -9.6% | 7.8%
CC(C)(C)NC(=S)N/N=C/c1cccnc1 | 8.3% | -1.4 | 14.6µM* | 25.9µM* | 21.9%
Cc1c(C(=O)N2CCCCC2)sc2ncnc(NCCN(C)C)c12 | / | / | 17.1% | 1.7% | /
CCc1nn(CC(=O)NC2CC2)c(=O)c2cc3c(OC)cccc3n12 | / | / | -9.1% | ? | /
Cc1ccc(C(=O)CCC(=O)N2CCN(C(=O)c3ccco3)CC2)cc1 | 0.0% | -5.9 | 0.2% | -3.9% | -3.8%
COc1ccc(-n2nc([N+](=O)[O-])c(=NCCc3ccc(OC)c(OC)c3)n2O)cc1 | -16.3% | ? | 14.6µM* | 20.6µM* | -12.4%
COc1ccc2c(c1)C1C=CCC1C(c1cc3c(cc1Br)OCO3)N2 (configuration not stated) | 10µM* | 7.4 | ? | 18.4µM* | 10µM*
O=C(COC(=O)CN1C(=O)C2CCCCC2C1=O)NNC(=O)c1ccc(Cl)cc1 (configuration not stated) | 0.1% | 5.4 | 2.3% | -2.0% | -1.4%
CCCCc1nc2cc(C(=O)N3CCC(OC)CC3)ccc2o1 | -2.3% | -6.1 | -13.3% | 8.8% | -0.3%
CCN1CCN(C(=O)c2cc(COc3ccc4ncccc4c3)on2)CC1 | -0.6% | 18.6 | 16.4µM* | 10.3µM* | -27.2%
CCOCCCN(Cc1ccco1)C(=O)c1cc2c(=O)[nH]c3ccc(C)cc3c2s1 | -23.5% | -5.9 | 23.1µM* | 11.6µM* | -19.8%
Cc1ccc(C)n1-c1ccc(C(=O)NN)s1 | -23.0% | ? | -10.9% | ? | -6.3%
Nc1ncnc2c1[nH]c(=S)n2C1OC(CO)C(O)C1O (configuration not stated) | / | / | 1.8% | 2.0% | /
OCC1OC(n2cnc3c(NC4CCCC4)ncnc32)C(O)C1O (configuration not stated) | -0.9% | 8.2 | -6.8% | -23.1% | 10.8%
COc1ccc(C(=O)c2coc3c2C(=O)C(=O)c2ccccc2-3)cc1 | ? | 12.6 | 2.59µM* | 4.61µM* | ?
CSc1ccc(CN2CCC2(C)C(=O)NC2CCc3ccccc32)cc1 (configuration not stated) | ? | -1.5 | ? | 16.4µM* | ?
COc1ccc(CCN2C(=O)c3[nH]nc(-c4ccccc4O)c3C2c2ccc(OC)c(OC)c2)cc1 (configuration not stated) | / | / | -118.9% | ? | /
Nc1ncn(C(=S)Nc2ccccc2)n1 | 8.6% | ? | 1.16µM* | 1.3µM* | 6.4%
COc1cc(OC)c(S(=O)(=O)NC(C)C)cc1C(=O)O | 6.2% | 3.8 | -11.5% | 6.5% | 5.6%
COc1cc(=O)n2c(c1C(=O)N(C)Cc1nonc1C)CCN(Cc1c(F)cccc1F)CC2 | / | / | 0.7% | -12.7% | /
N=C1C(c2nc3ccccc3c(=O)[nH]2)=C(O)CN1CCc1ccccc1 | 16.7% | -11.9 | 2.59µM* | 6.51µM* | 27.0%
